“And” between values parts separate entries of the source, which are not always exact repeats. Equal entries are not always repeated. Screen size: about 5,500 compounds; about 2,000 (36%) were called active. Not shown: some 18% with an inconclusive outcome. Cut-off read from the data, not from the text of the source: active = normalized growth mostly below about 0.91 (no sharp cut-off); inconclusive = no clear call, values can overlap the other calls; inactive = mostly above about 0.92. The list shows a part of the results.
Test: chemical genetic growth profiling, strain panel (AID 1159580);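 note: tested at 20 µM; growth read once vehicle control cultures reached saturation at 30 °C; 1 = growth at the plate median or of vehicle wells; lower values mean less growth of the strain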
Conditions: S. cerevisiae deletion strains, growth OD

Measured: normalized growth

CCn1cc(C(=O)O)c(=O)c2cc(F)c(N3CCNCC3)nc21
inactive: locus YAL013W, strain DEP1, stronger effect = lower value 1.01 | locus YAL021C, strain ccr4, stronger effect = lower value 0.939 | locus YAL026C, strain drs2, stronger effect = lower value 0.985 | locus YAL030W, strain snc1, stronger effect = lower value 0.982 | locus YBL061C, strain skt5, stronger effect = lower value 0.991 | locus YBR009C, strain hhf1, stronger effect = lower value 0.992 | locus YBR021W, strain FUR4, stronger effect = lower value 1.01 | locus YBR023C, strain chs3, stronger effect = lower value 0.983 | locus YBR171W, strain sec66, stronger effect = lower value 0.984 | locus YBR229C, strain ROT2, stronger effect = lower value 1.01 | locus YBR231C, strain swc5, stronger effect = lower value 0.998 | locus YBR279W, strain paf1, stronger effect = lower value 0.982 | locus YCL011C, strain gbp2, stronger effect = lower value 0.987 | locus YCL016C, strain dcc1, stronger effect = lower value 0.986 | locus YCL029C, strain bik1, stronger effect = lower value 1 | locus YCL061C, strain MRC1, stronger effect = lower value 0.987 | locus YCL069W, strain vba3, stronger effect = lower value 0.97 | locus YCR088W, strain abp1, stronger effect = lower value 0.982 | locus YDL005C, strain med2, stronger effect = lower value 0.978 | locus YDL035C, strain GPR1, stronger effect = lower value 1.02 | locus YDL040C, strain nat1, stronger effect = lower value 0.983 | locus YDL074C, strain BRE1, stronger effect = lower value 1 | locus YDL101C, strain DUN1, stronger effect = lower value 1.01 | locus YDL134C, strain PPH21, stronger effect = lower value 1.03 | locus YDL185W, strain tfp1, stronger effect = lower value 1.03 | locus YDL192W, strain arf1, stronger effect = lower value 1.02 | locus YDR001C, strain nth1, stronger effect = lower value 0.978 | locus YDR069C, strain doa4, stronger effect = lower value 0.982 | locus YDR101C, strain arx1, stronger effect = lower value 1 | locus YDR137W, strain rgp1, stronger effect = lower value 0.939 | locus YDR159W, strain sac3, stronger effect = lower value 0.962 | locus YDR162C, strain NBP2, stronger effect = lower value 1.02 | locus YDR195W, strain ref2 0.97 | locus YDR297W, strain sur2, stronger effect = lower value 0.971 | locus YDR318W, strain mcm21, stronger effect = lower value 1.02 | locus YDR334W, strain swr1, stronger effect = lower value 0.974 | locus YDR335W, strain msn5, stronger effect = lower value 0.979 | locus YDR388W, stronger effect = lower value 1.01 | locus YDR392W, strain spt3, stronger effect = lower value 0.946 | locus YDR502C, strain sam2, stronger effect = lower value 1.01 | locus YEL003W, strain gim4, stronger effect = lower value 0.985 | locus YEL037C, strain rad23, stronger effect = lower value 0.975 | locus YEL061C, strain CIN8 (second series), stronger effect = lower value 0.979 | locus YEL061C, strain CIN8, stronger effect = lower value 1.01 | locus YER015W, strain faa2, stronger effect = lower value 0.982 | locus YER016W, strain bim1, stronger effect = lower value 0.984 | locus YER110C, stronger effect = lower value 1.02 | locus YER111C, strain swi4, stronger effect = lower value 0.985 | locus YER155C, strain BEM2 (second series), stronger effect = lower value 0.956 | locus YER155C, strain BEM2, stronger effect = lower value 1.01 | locus YER167W, strain BCK2, stronger effect = lower value 1.03 | locus YFR010W, strain ubp6, stronger effect = lower value 0.984 | locus YGL078C, strain dbp3, stronger effect = lower value 1.01 | locus YGL086W, strain mad1, stronger effect = lower value 1.01 | locus YGL167C, strain pmr1, stronger effect = lower value 0.976 | locus YGL173C, strain kem1, stronger effect = lower value 0.98 | locus YGL227W, strain vid30, stronger effect = lower value 0.987 | locus YGL240W, strain doc1, stronger effect = lower value 0.975 | locus YGL248W, strain PDE1, stronger effect = lower value 1.01 | locus YGL253W, strain hxk2, stronger effect = lower value 0.994 | locus YGR135W, strain pre9, stronger effect = lower value 1.03 | locus YGR252W, strain gcn5, stronger effect = lower value 1.01 | locus YHR013C, strain ard1, stronger effect = lower value 0.966 | locus YHR027C, strain rpn1, stronger effect = lower value 0.994 | locus YHR030C, strain SLT2, stronger effect = lower value 1.01 | locus YHR079C, strain IRE1 (second series), stronger effect = lower value 1.01 | locus YHR079C, strain IRE1, stronger effect = lower value 1.03 | locus YHR094C, strain hxt1, stronger effect = lower value 1.02 | locus YHR129C, strain ARP1, stronger effect = lower value 1.01 | locus YHR142W, strain chs7, stronger effect = lower value 0.984 | locus YHR200W, strain rpn10, stronger effect = lower value 1.01 | locus YIL066C, strain RNR3, stronger effect = lower value 1.02 | locus YIL073C, strain SPO22, stronger effect = lower value 1.08 | locus YIL125W, strain kgd1, stronger effect = lower value 1.01 | locus YIR030C, strain dcg1, stronger effect = lower value 1.01 | locus YJL092W, strain hpr5, stronger effect = lower value 0.991 | locus YJL095W, strain BCK1 (second series), stronger effect = lower value 0.985 | locus YJL095W, strain BCK1, stronger effect = lower value 1 and 1.04 | locus YJL115W, strain asf1, stronger effect = lower value 0.963 | locus YJL129C, strain trk1, stronger effect = lower value 0.943 | locus YJL134W, strain LCB3, stronger effect = lower value 1 | locus YJL154C, strain vps35, stronger effect = lower value 0.961 | locus YJL164C, strain tpk1, stronger effect = lower value 0.992 | locus YJL166W, strain qcr8, stronger effect = lower value 0.981 | locus YJL168C, strain set2, stronger effect = lower value 1.01 | locus YJL187C, strain SWE1 (second series), stronger effect = lower value 1 | locus YJL187C, strain SWE1, stronger effect = lower value 0.981 | locus YJR043C, strain POL32, stronger effect = lower value 0.992

Source: PubChem BioAssay AID1159580 (chemical genetic matrix, 2015)
